CYP2C9 inhib: blocks human cytochrome P450 2C9; inhibition, % at 5 µM; AID 777; CYP2C9 Supersomes, luciferin-H conversion, luminescence; hit rate 20% among 96,000;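 active = blocking of liver enzyme CYP2C9 beyond about 50% at 5 µM, limit read from the data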
CYP2C19 act: increases human CYP2C19 enzyme activity; 96,000 tested, under 10 active; recombinant CYP2C19, luciferin-H EGE luminescence; active compounds read high; 0 = fully inhibited enzyme, 1 = untreated enzyme; activation factor at 5 µM;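 active = activation factor of at least 2 at 5 µM in the primary screen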;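 note: 0 = wells with 2.5 mM tranylcypromine and 1 = vehicle-only wells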
Target sequence (P33261 whole entry, looked up): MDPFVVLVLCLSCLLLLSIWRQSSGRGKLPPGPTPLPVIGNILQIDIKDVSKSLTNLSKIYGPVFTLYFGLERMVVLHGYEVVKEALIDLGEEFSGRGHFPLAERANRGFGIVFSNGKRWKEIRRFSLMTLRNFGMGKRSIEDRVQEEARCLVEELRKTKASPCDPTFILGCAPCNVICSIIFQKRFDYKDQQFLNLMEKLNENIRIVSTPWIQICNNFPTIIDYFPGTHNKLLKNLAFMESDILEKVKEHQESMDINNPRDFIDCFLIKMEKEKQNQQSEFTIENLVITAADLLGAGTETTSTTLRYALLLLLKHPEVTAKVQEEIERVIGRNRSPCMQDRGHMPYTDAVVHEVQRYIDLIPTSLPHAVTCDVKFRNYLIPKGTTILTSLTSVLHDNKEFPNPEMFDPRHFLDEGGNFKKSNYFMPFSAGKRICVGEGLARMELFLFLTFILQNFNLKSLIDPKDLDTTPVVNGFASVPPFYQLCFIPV
CYP2C9 act: CYP2C9 (human) activation | activation factor at 5 µM | P11712 | recombinant CYP2C9, luciferin-H conversion, luminescence; active compounds read high; factor 1 = untreated enzyme, 0 = blocked | hit rate 1.4% among 96,000;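 active = activation factor of 2 or more for CYP2C9 at a 5 µM dose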;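 note: 0 = sulfaphenazole-blocked wells and 1 = vehicle-only wells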
Cav3 T inh: human Cav3.2 channel inhibition, primary screen. O95180. hit rate 4% among 100,000. B-score at 10 µM. Cav3.2-expressing cells, Fluo-4 calcium fluorescence FDSS; active compounds read low;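 active = single-dose well whose peak fluorescence ratio is a statistical outlier from its plate by either plate-standardised score or position-corrected B-score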
CYP2C19 inh: human CYP2C19 inhibition; P33261; CYP2C19 Supersomes, luciferin-H EGE luminescence, 30 min; inhibition, % at 5 µM; hit rate 21% among 96,000; AID 778;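 active = CYP2C19 inhibition above a set limit at 5 µM in the primary screen, cut at about 50% in these data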;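 note: plate controls were negative control wells for no effect and 2.5 mM tranylcypromine positive control for full effect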
An asterisk follows results filed as active; . = not tested or not shown. In the library only some 27% were active in any assay of this set; here they are far more common.

SMILES	CYP2C9 inhib	CYP2C19 act	CYP2C9 act	Cav3 T inh	CYP2C19 inh
COc1cc(/C=C2\S/C(=N/S(=O)(=O)c3ccc(C)cc3)NC2=O)c([N+](=O)[O-])cc1OC	.	.	.	-5.27*	.
CCOC(=O)C(CSCc1ccccc1)NC(=O)OC(C)(C)C (configuration not stated)	22.0	0.6	0.8	-1.26	37.2
C=CCn1c(SCC(=O)NCc2ccccc2)nnc1C1CCCCC1	40.4	0.8	0.6	-0.442	15.4
O=c1nc(N2CCOCC2)ccn1Cc1ccc(Br)cc1	-22.7	1	1.2	0.528	-0.7
CC1(c2nnc(-c3cccc(Cl)c3)o2)CC(c2ccccc2)=NO1 (configuration not stated)	.	.	.	0.391	.
CCOC(=O)c1sc2nc(NC(=O)COc3ccccc3)sc2c1C	86.2*	0.5	0.1	-1.25	51.3*
CN(C)CCCN1C(=O)c2oc3ccc(F)cc3c(=O)c2C1c1cccnc1 (configuration not stated)	-9.6	0.9	1.1	0.622	8.4
C=C1CCN([C@@H](CC(C)C)C(=O)NCc2cc(OC)c(OC)c(OC)c2)S(=O)(=O)c2ccccc21	.	.	.	-0.125	.
CN1CC(c2ccc(Cl)c(Cl)c2)[C@@]2(COc3ccccc3C2=O)[C@@]12C(=O)Nc1ccccc12 (some centres not stated)	77.3*	1	0.2	0.457	-2.5
CC(C)[C@H](NC(=O)NCc1cccs1)C(=O)O	-7.4	1	1.1	0.695	-0.7
Cc1cc(C)cc(NC(=O)CN(C)S(=O)(=O)c2cccc3nsnc23)c1	54.5*	0.6	0.5	-2.62	37.4
COC(=O)c1cccc2nc3c(C(C)O)cccc3nc12 (configuration not stated)	.	.	.	-0.615	.
CCOc1ccccc1NC(=O)Cc1ccccc1OC	-120.4	0.4	2.2*	-1	57.9*
CCOc1ccc(N(CC(=O)N2CC=C(c3ccccc3)CC2)S(=O)(=O)c2c(C)noc2C)cc1	30.8	0.4	0.7	-4.82*	63.5*
CCC(=O)OCc1cc2cccc(C)c2[nH]c1=O	4.7	0.5	1	0.142	52.6*
Cc1ccc(CNC(=O)c2cccc(OCc3c(C)noc3C)c2)cc1	29.4	0.4	0.7	-5	57.5*
C=CCSc1nc(Oc2ccccc2)c2sccc2n1	34.3	0.5	0.7	0.0249	54.0*
CCSc1nc(N2CCOCC2)c2c(c1C#N)CCCC2	90.8*	0.3	0.1	-2.12	69.8*
O=C(CSc1nnnn1C1CCCC1)c1ccc2c(c1)OCCO2	27.3	0.8	0.7	-1.85	22.9
S=C1NCCc2ccc(Cl)cc2C1c1ccccc1 (configuration not stated)	.	.	.	-2.7	.
c1ccc(CN2CCN(c3ncnc4nc[nH]c34)CC2)cc1	3.5	0.6	1	.	37.0
CCCCN(CCCC)C(=O)c1nsnc1-c1ccccc1O	43.0	0.6	0.6	-3.08	37.0
CCOc1ccc(Br)cc1S(=O)(=O)N1CC(C)OC(C)C1 (configuration not stated)	-2.9	0.1	1	-0.479	88.2*
COc1ccc(Cl)cc1NC(=O)Nc1cccc([N+](=O)[O-])c1C	3.0	0.9	1	0.164	9.5
CCOc1ccc(Br)cc1CC(=O)O	.	.	.	0.139	.
SMILES	CYP2C9 inhib	CYP2C19 act	CYP2C9 act	Cav3 T inh	CYP2C19 inh
Cc1ccc(C)c(Cn2c(=O)n(CCC(=O)NCc3ccco3)c(=O)c3ccccc32)c1	17.4	0.9	0.8	.	10.6
N#Cc1nc(COc2ccc(Br)cc2)oc1N1CCCCCC1	41.8	0.8	0.6	-2.16	21.3
CCC(C)(C)n1nnnc1C(c1ccncc1)N1CCN(c2cccc(OC)c2)CC1 (configuration not stated)	91.5*	0.2	0.1	.	84.1*
CCOc1ccc(N(C(C)=O)c2nc(C)cc(C)c2C#N)cc1	.	.	.	0.847	.
CCCOC(=O)CSC1=C(C#N)C(c2ccccc2Cl)CC(=O)N1 (configuration not stated)	95.6*	0.1	0	.	94.9*
COc1ccccc1N1CCN(C(=O)COc2ccc(Cl)cc2)CC1	51.8*	0.2	0.5	-0.368	80.5*
